Drawing on PubChem BioAssay (NCI), this text covers growth for 13 compounds.

Holding throughout (assay): NCI-60 one-dose screen, 48 h (100 = growth as untreated, 0 = no growth, -100 = all killed)
Common to all, as to settings: 10 µM unless noted

The test system of test [1] is RPMI-8226 leukemia.
The subject of test [2] is OVCAR-8 ovarian.
Test [3] relates to OVCAR-5 ovarian.
For test [4], the system named is OVCAR-4 ovarian.
Test [5] concerns SK-OV-3 ovarian.
In test [6] the test system is IGROV1 ovarian.
Test [7] deals with OVCAR-3 ovarian.
Test [8] relates to HS 578T breast.
For test [9], the system named is NCI/ADR-RES ovarian.
The subject of test [10] is T-47D breast.

SMILES strings stand for the structures. Compounds without any hit were thinned out: in the full panel of roughly 83,000, 20% have a hit.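 Activity criterion: percent growth below 10, measured after cells in 96-well plates were exposed to a single compound concentration for 48 hours.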 Unmarked numbers belong to inactive results. The source made the active and inactive calls.

Regarding `Cc1ccc(C2=N[C@H]3CCC[C@@H]3N(c3ccccc3)C(C(Cl)Cl)=N2)cc1`, the growth in [1] is 111%; in test [2] it was 113%; in [3], 91.3%; in test [4] it was 96.9%; in test [5], 111%; in test [6], 98.7%. The growth is 103% in test [7], 100% in [8], 97.9% in [9] and 106% in test [10].
With `COCCOCCOCc1n(Cc2ccc3ccccc3c2)c2ccccc2[n+]1Cc1ccc2ccccc2c1`, the growth is -6.22% (active) in test [1]; 9.98% (active) in test [2]; 21.4% in test [3]; 17% in test [4]; 2.88% (active) in [5]; -7.12% (active) in test [6]. Further, the growth in test [7] was 7.16% (active); in [8], 39.9%; in test [9] it was 105%; in test [10], -3.39% (active).
Consider `COc1ccc2[nH]c(=O)c(/C=C/C(=O)/C=C/c3ccc(O)c(OC)c3)cc2c1`, for which the growth in test [1] is -18.5% (active); in test [2], 1.42% (active); in test [3] it was 59.4%; in [4], 64.3%; in [5], 56.5%; in [6] it was 2.67% (active). The growth in test [7] was -11.2% (active); in test [8], 25.5%; in test [9], 47.9%; in test [10] it was 26%.
`N#Cc1c(-c2ccc(F)cc2)nc(N/N=C/c2cccc(O)c2)nc1N1CCOCC1`: the growth was 41.3% in test [1]; 69.7% in test [2]; 108% in test [3]; 79.7% in [4]; 93.9% in test [5]; 61.4% in test [6]. Moreover, the growth is 78.6% in test [7], 84.4% in test [8], 72.8% in test [9] and 89.2% in [10].
With `CCOC(=O)CC[C@H](NC(=O)c1ccc(NC)c2ccccc12)C(=O)OCC`, the growth was 91.2% in [1]; 94.7% in test [2]; 101% in test [3]; 104% in test [4]; 92.8% in [5]; 105% in [6]. The growth in test [7] is 102%; in test [8], 105%; in [9], 104%; in [10], 93.8%.
`O=C(CSC(=S)N1CCCCC1)Nc1ccccc1`: the growth in test [1] was 84.6%; in test [2], 99.4%; in test [3], 106%; in test [4] it was 109%; in test [5] it was 106%; in test [6], 103%. Besides, the growth in test [7] is 107%; in test [8], 106%; in [9] it was 102%; in test [10], 81.7%.
In the case of `CCSc1nc(Cl)c(C#N)c(-c2ccc(F)cc2)n1`, the growth was 88.3% in [1]; 90.2% in [2]; 97.7% in test [3]; 97.8% in [4]; 99.7% in test [5]; 98.9% in test [6]. The growth in test [7] is 98%; in test [8], 91.6%; in [9], 102%; in test [10], 90%.
For `CCN1CCN(Cc2ccc(NC(=O)c3cccc(C#Cc4cccc5[nH]nc(N)c45)c3)cc2C(F)(F)F)CC1`, the growth was -36.9% (active) in test [1]; -69.9% (active) in test [2]; -20% (active) in [3]; -2.48% (active) in test [4]; -13.5% (active) in [5]; -60.3% (active) in test [6]. Further, the growth is -62.8% (active) in [7], -19.9% (active) in [8], -35% (active) in test [9] and -32% (active) in test [10].
Turning to `O=C1NN(c2ccccc2)C(c2ccc3c(c2)OCO3)N2CCC[C@@H]12` (stereo not given in full), the growth in test [1] is 105%; in [2], 96.8%; in test [3] it was 108%; in test [4], 108%; in test [5], 99%; in [6] it was 89.7%. The growth in [7] is 100%; in test [8], 104%; in test [9], 97.9%; in test [10], 90.9%.
Take `N#Cc1nc(-c2ccccc2)oc1S(=O)(=O)NCC(c1ccc(Cl)cc1)N1CCCCC1` (stereo not given): the growth was 3.47% (active) in [1]; 71.3% in test [2]; 102% in test [3]; 99.3% in test [4]; 113% in [5]; 44.2% in test [6]. Also, the growth was 61.9% in test [7], 102% in test [8], 91.1% in test [9] and 65.1% in test [10].
Turning to `C#CCOC(=O)[C@]1(C)CCC[C@]2(C)[C@H]3C[C@H]4C(C(C)C)=C[C@]3(CC[C@H]21)[C@@H]1C(=O)CCC(=O)[C@@H]14`, the growth in test [1] was 67.9%; in [2], 90.5%; in test [3], 93.8%; in test [4], 73.9%; in test [5], 78.9%; in test [6] it was 78.3%. Also, the growth in test [7] is 95%; in [8], 80.8%; in [9], 81.5%; in [10] it was 66.7%.
As for `Cn1nc(C(F)(F)F)c(-c2cc(C(F)(F)F)cc(C(F)(F)F)c2)c1-c1ccc(OCc2ccc(Cl)cc2)cc1O`, the growth in [1] is -14.5% (active); in test [2] it was 8.36% (active); in test [3] it was 29.1%; in [4], 20.7%; in test [5] it was -13.5% (active); in test [6], 31.4%. Further, the growth is 7.02% (active) in test [7], 4.39% (active) in test [8], 1.98% (active) in [9] and -11.6% (active) in test [10].
`COc1ccc2nc3c(n2c1)C(=O)C(=O)c1ccccc1-3`: the growth in test [1] was -0.676% (active); in test [2], 9.51% (active); in [3] it was -79.9% (active); in [4], -81.3% (active); in [5] it was 24.8%; in [6], 0.7% (active). In addition, the growth in test [7] was -22.8% (active); in test [8], -6.35% (active); in [9], -7.37% (active); in test [10], 21.4%.
